Shown are actives, neighbours in structure and some others; about 20% of the full set was active somewhere.
Pf growth 96h: Primary qHTS for delayed death inhibitors of the malarial parasite plastid, 96 hour incubation. 320,000 tested, 6.9% active. P. falciparum luciferase reporter growth, 96 h. Potency, µM (highest dose often 28.7 µM), without a hit: at the highest dose activity change, negative = inhibition, hits mostly inhibitors. AID 504834, 2011; further: potency means the concentration at half of the fitted maximal effect; on the % scale 0 is the no-effect control and ±100 the full control effect
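Parasite growth measured via integrated firefly luciferase reporter in P. falciparum. Infected erythrocytes at 2% hematocrit, 0.05% parasitemia final were treated 96 hours at 37 C under 5% CO2, and luminescence was read.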
CHX counter: Cycloheximide Counterscreen for Small Molecule Inhibitors of Shiga Toxin; cell reporter, cycloheximide protein synthesis inhibition counterscreen; max response, %; 300,000 tested, 12% active; AID 2314, 2010; in the data active means max response mostly above about 13%, no sharp cut-off; inactive means mostly below about 14%; further: read at 38.3 µM for the half of the compounds with a filed dose; 0% is about no effect
Pf growth 48h: Primary qHTS for delayed death inhibitors of the malarial parasite plastid, 48 hour incubation. P. falciparum luciferase growth in erythrocytes, 48 h. Potency, µM (highest dose often 28.7 µM), inactives show top-dose activity change, negative = inhibition, hits mostly inhibitors. 310,000 tested, 5.9% active; further: potency means the concentration at half of the fitted maximal effect; on the % scale 0 is the no-effect control and ±100 the full control effect
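Cell-based growth assay: transgenic P. falciparum expressing firefly luciferase, cultured in red cells within RPMI 1640 containing 0.5% w/v Albumax, 24 mM bicarbonate and gentamycin. A drop in luciferase activity indicates inhibition.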
Shiga toxin inh: A qHTS for Small Molecule Inhibitors of Shiga Toxin | Vero cells, Shiga toxin protein synthesis inhibition reporter | inhibition, % at 38.7 µM | 290,000 tested, 9.2% active; in the data active means inhibition mostly above about 28%, no sharp cut-off; inactive means mostly below about 43%; further: 0% is about no effect
HCMV antiviral: qHTS Assay for inhibitors of the human cytomegalovirus (HCMV); HFF cells, HCMV-luciferase reporter, 72 h; active compounds read low; activity change, negative = inhibition, % at 57.5 µM; 410,000 tested, 4.5% active; AID 1259415, 2018; in the data active means activity change below about -60%; inconclusive means no clear call, values can overlap the other calls; inactive means above about -39%; further: on the % scale 0 is the no-effect control and ±100 the full control effect
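HFF cells seeded 16 h at 37C, treated with compounds, infected with luciferase-reporter HCMV at MOI 1 PFU/cell; luciferase read at 72 h post infection, normalized to buffer-only and Salinomycin controls.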
* marks the source's active call; other numbers are inactive results; i = inactive; ? = inconclusive; / = not tested or not shown; [ ] = dose if it differs, or a comment. Unless noted, the call rests on the fitted dose curve; in most records, active means well fitted inhibition curve with a large enough effect; inconclusive means small, poorly fitted or top-dose-only effect, or another doubt; inactive means no such curve, though single readings can be large or run the other way.

SMILES | Pf growth 96h | CHX counter | Pf growth 48h | Shiga toxin inh | HCMV antiviral
Cc1ccc(N2CC(C(=O)Nc3ccc(S(=O)(=O)Nc4ncccn4)cc3)CC2=O)cc1C (centres undefined) | 31% | -6 | 13% | 17 | -24
CCC1CCCCN1C(=O)c1sc(-n2nc(C)c(Cc3ccccc3)c2C)nc1C (centres undefined) | / | / | / | / | 40
O=C(c1cnn(-c2ccccc2)c1)c1cc(Br)ccc1O | -84% | / | ? | / | 6
O=C(CCCOc1ccc(Cl)cc1Cl)N1CCCc2ccccc21 | 17% | 30* | / | 56* | -27
O=C(c1cc2c(=O)oc3ccccc3c2s1)N1CCN(c2cccc(Cl)c2)CC1 | / | / | / | / | -62*
CCCCCCn1c(=O)n2n(c1=O)[C@@H]1CN(S(=O)(=O)c3ccc(C)cc3)C[C@]1(O)[C@@H](OC(=O)NCc1ccccc1F)C2 | / | / | / | / | 13
O=C(CSc1nnc2c(n1)[nH]c1ccc(F)cc12)Nc1ccccc1F | -10% | 1 | -10% | 31 | -27
CCOC(=O)c1c(C)n(C)c2ccc(O)c(CN3CCC(C)CC3)c12 | 10µM* | 1 | ? | 17 | /
CN(C)c1ccc(/C=N\NC(=O)c2cccc3cc[nH]c23)cc1 | ? | 32* | 54% | 56* | -14
CCOC(=O)N1CCN(C(=O)C2CC(=O)N(c3ccc(OC)cc3)C2c2ccc(OC)cc2)CC1 (centres undefined) | ? | -2 | 9.3µM* | 7 | -3
Clc1ccccc1Nc1ncnc2c1nc1n2CCCCC1 | / | / | / | / | 75
COCCn1c(SCC(=O)Nc2cc(C)on2)nc2ccccc2c1=O | ? | / | ? | / | -9
COc1ccc(-n2c(CN3CCN(Cc4ccccc4)CC3)nc3ccc([N+](=O)[O-])cc3c2=O)c(OC)c1 | ? | -1 | ? | -10 | 21
COc1ccc(Cc2c(-c3cccc(Br)c3)nc3c(C)cc(Br)cn23)c(C)c1 | / | / | / | / | -17
CC1CC(C)CN(C(=O)c2ccc(CSc3nc4ccncc4[nH]3)cc2)C1 (centres undefined) | 14% | -2 | -20% | -13 | ?
CC(=O)NC1(c2ccccc2)CCN(Cc2nnnn2C(C)(C)C)CC1 | 12µM* | -2 | 5% | -10 | -1
Cc1ccc(C)c(NC(=O)C2CC(O)CN2C(=O)Oc2ccccc2)c1 (centres undefined) | 13% | -2 | 22% | -26 | -26
COc1cc(CCN2C(=O)c3cccc4cccc(c34)C2=O)c(S(=O)(=O)NCCCO)cc1OC | 8.3µM* | 1 | ? | 17 | 7
CC(O)CN(CCN(CC(C)O)CC(C)O)CC(C)O (centres undefined) | -14% | / | 9% | / | -8
CCCCCCOc1ccc(C2C(=O)N(C3CCCCC3)CC(=O)N2CCCC)cc1 (centres undefined) | / | / | / | / | 46
Cc1ccc(C(C(=O)NC2CCCCC2)N2CCCC2)cc1 (centres undefined) | ? | 3 | 31% | 6 | -6
CCOc1ccccc1N1CCN(C(=S)NC(=O)C23CC4CC(CC(C4)C2)C3)CC1 | ? | -2 | 8.3µM* | -13 | -33
CCN1CCN(c2ccc(S(=O)(=O)N3CCCCC3)cc2NC(=O)c2cccc(C)c2)CC1 | ? | / | 12µM* | / | -7
CC(C)(C)n1cc(C(=O)c2ccccc2)cc1-c1ccccc1 | ? | -1 | 12µM* | 33 | -27
O=C1c2ccccc2NC2(c3ccccc3)c3ccccc3-n3nncc3CN12 (centres undefined) | / | / | / | / | 9
SMILES | Pf growth 96h | CHX counter | Pf growth 48h | Shiga toxin inh | HCMV antiviral
CCN(C)C(=O)C1=COC2=NC(=O)N(Cc3ccccc3C(F)(F)F)CCN12 | / | / | / | / | -2
O=C(Nc1cccc(Cl)c1)Nc1cc(S(=O)(=O)N2CCOCC2)ccc1N1CCCC1 | 2% | 1 | 13% | -14 | -80*
O=C(O)CN1C(=O)c2ccc(Oc3ccc4c(c3)C(=O)N(CC(=O)O)C4=O)cc2C1=O | 50% | -5 | 2.1µM* | -12 | -30
COc1ccc(-c2noc(CCCC(=O)Nc3ccc(C(N)=O)cc3)n2)cc1OC | ? | 10 | ? | 12 | 62
CCC(=O)Nc1ccc(NC(=O)c2cccc3c(Br)cccc23)cc1 | 6.6µM* | 2 | 16% | -12 | -2
Cc1cc(O)c(CN2CCN(c3ccccc3)CC2)cc1C | / | -3 | 1.5µM* | -13 | -14
S=C(NCC1CCCO1)N1CCN(Cc2ccccc2)CC1 (centres undefined) | ? | 7 | 18% | 6 | 48
O=C(Nc1nnc(C2CC2)s1)c1ccco1 | 124% | 29* | 190% | 107* | 56
COc1ccc(N(CC(=O)Nc2ccc(OC)cc2OC)S(=O)(=O)c2ccccc2)cc1 | ? | 1 | ? | -4 | -65*
Cc1cccc(NC(=O)c2cccc(OC(=S)N3CCOCC3)c2)c1C | 1.9µM* | 14 | 3% | 16 | 7
Cc1[nH]c(C)c(S(=O)(=O)NCC(C)c2ccccc2)c1C(=O)N1CCCCC1 (centres undefined) | ? | -8 | -13% | 5 | 0
COC(=O)c1c(N)n(CCCN2CCOCC2)c2nc3ccccc3nc12 | 9.3µM* | -5 | ? | -7 | -13
CCOc1ccc(NC(=O)CN(c2ccc(Cl)cc2C)S(=O)(=O)c2ccccc2)cc1 | / | / | / | / | -69*
CC1(c2ccc3noc(-c4ccc(F)cc4)c3c2)OCCO1 | ? | 19* | / | 72 | -40
CSc1cccc(NS(=O)(=O)c2ccc(C(C)=O)cc2)c1 | 23% | -2 | 8% | 19 | -68*
COc1cccc(NC(=O)CCN2CCN(c3ccccc3)CC2)c1 | / | / | / | / | -75*
O=C(O)CC(CC(=O)O)c1ccsc1 | 30% | / | 18% | / | -14
Cc1cccc(C)c1NC(=O)NS(=O)(=O)c1ccccc1 | / | / | / | / | 19
CCN(C(=O)CSc1nnc(-c2ccco2)n1CC)c1c(N)n(Cc2ccccc2)c(=O)[nH]c1=O | ? | / | ? | / | -2
Nc1ccc2nc(-c3ccc(-c4nc5ccc(N)cc5[nH]4)cc3)[nH]c2c1 | 2.3µM* | -3 | 12µM* | 33 | 24
CCc1ccc(NC(=O)N2CC=C(c3c[nH]c4ccccc34)CC2)cc1 | / | / | / | / | 25
O=C(NNC(=O)c1sccc1-n1cccc1)c1ccc(Cl)cc1 | 0.33µM* | 0 | ? | -8 | -10
COc1ccc(N(CC(=O)Nc2ccccc2OC)S(=O)(=O)c2ccccc2)cc1Cl | -16% | -2 | ? | / | -25
COCCNC(=O)c1cc(-c2ccc3c(c2)OCO3)on1 | -8% | 29* | 418% | 98* | 121
CCCS(=O)(=O)c1nc(S(=O)(=O)c2ccc(C)cc2)c(NCc2ccco2)s1 | ? | 1 | 12µM* | 7 | -33
COc1cccc(C(=O)NCCS(=O)(=O)N2CC(C)CC(C)C2)c1 (centres undefined) | 49% | / | 22% | / | -29
